Screens from PubChem BioAssay.
Compounds with a hit are over-represented: about 1.7% of the library has one in this group of screens.
HEK293 tox: qHTS of GLP-1 Receptor Inverse Agonists: Cytotox Screen; HEK293 cAMP-luciferase reporter cells, luminescence, 24 h; Potency, µM (series often up to 38.3 µM), for inactives: at the highest dose activity change, negative = inhibition, most hits filed as inhibitors; actives 0.13% (n = 410,000);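 also: loss of luciferase light is scored as toxicity; % is scaled to controls: 0 for no effect and ±100 for the full control effect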
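A 23 nL compound transfer followed 12 hours of cell culture at 37 deg C; exposure then lasted 24 hr. Luciferase assay detection reagent was dispensed and plates read for luminescence after a 12 min room-temperature wait.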
PTHR1 agonist: qHTS for PTHR1 Agonists: Primary Screen | Parathyroid hormone/parathyroid hormone-related peptide receptor (Homo sapiens), Q03431 | HEK293 GP2 PTHR1 cells, GloSensor cAMP luminescence, 1 h | Potency, µM (top dose mostly 115 µM), inactives show at the top dose activation, actives largely listed as activators | actives 0.075% (n = 410,000) | AID 743266, 2014; also: nearly all actives have a fitted effect of over 55% in size
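HEK-293-derived GP2 cells expressing PTHR1 and a GloSensor cAMP reporter, 3,000/well, plated overnight, given luciferin plus IBMX (each 0.5 mM as added) for 1 h at 37 °C, then compound for 1 h at 37 °C. Luminescence was read after 15 min at room temperature.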
GLP1R inv ag: qHTS of GLP-1 Receptor Inverse Agonists (Inhibition Mode); Potency, µM (titrated, usually from 38.3 µM), for inactives: top-dose activity change, negative = inhibition, usual class: inhibitors; AID 624417, 2012; Glucagon-like peptide 1 receptor (Homo sapiens), P43220; HEK293 GLP-1R CRE-luciferase, luminescence, 24 h; GLP-1R form is constitutively active; actives 1.6% (n = 410,000); also: % is scaled to controls: 0 for no effect and ±100 for the full control effect; nearly all actives have a fitted effect of over 55% in size
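GLP-1R inverse agonism mode: basal reporter luminescence in engineered HEK293 cells measured after one day of compound exposure at 37 deg C, with a 12 min room-temperature detection step.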
GLP-1R agonist: qHTS of GLP-1 Receptor Agonists. Potency, µM (titrated, usually from 45.6 µM), without a hit: at the highest dose activation, most hits filed as activators. actives 0.007% (n = 380,000). HEK293 GLP-1R CRE-luciferase, luminescence, 4-6 h; cells express a hypersensitive GLP-1R form. AID 624172, 2012; also: % of control where 0% means no effect
An asterisk follows results filed as active; i = inactive; u = inconclusive; x = no result given; [ ] = another dose, or the depositor's remark. Calls follow the shape of the dose curve; as a rule, active = well fitted curve in the direction sought with a large enough effect; inconclusive = small, poorly fitted or top-dose-only effect, or another doubt; inactive = no such curve, though single readings can be large; an effect the other way counts as inactive or inconclusive. Potency is read from the fitted curve at half-maximal effect.

SMILES	HEK293 tox	PTHR1 agonist	GLP1R inv ag	GLP-1R agonist
CCN(CC)CCCNC(=O)C(C)Sc1nc(-c2ccccc2)cc(C(F)(F)F)n1 (configuration not stated)	2%	i	2.8µM*	9%
O=C(CN1CCN(S(=O)(=O)c2ccccc2)CC1)Nc1cccc(C(F)(F)F)c1	-26%	-21%	4.5µM*	3%
O=C(NCCCCc1ccccc1)c1cccc(NC(=O)C2CCCCC2)c1	-20%	-29%	11µM*	-6%
CC(C)(C)c1ccc(C(=O)NCCc2csc(-c3ccc(Cl)cc3)n2)cc1	-4%	i	10µM*	x
CCOc1cc(C(=O)Nc2ccc3nc(Nc4cccc(Cl)c4)cc(C)c3c2)cc(OCC)c1OCC	-11%	-10%	5.6µM*	-1%
CCOC(=O)C(=CNc1cc(Cl)c(-c2ccco2)c(Cl)c1)C(=O)OCC	34%	i	10µM*	12%
OCCN(CCO)c1ccc2ccccc2c1	-4%	-20%	-26%	1%
O=C(COC(=O)CCC(=O)c1cccs1)Nc1ccccc1C(F)(F)F	-1%	i	-1%	3%
CC(C(=O)NCc1ccc(Cl)cc1)n1ccc2cc(S(=O)(=O)N3CCCCCC3)ccc21 (configuration not stated)	-16%	i	u	x
CN(C)c1ccc(CNC(=O)CCc2ccc(S(=O)(=O)N3CCCCCC3)cc2)cc1	-8%	i	11µM*	21%
O=C(Nc1ccc(F)c(F)c1)c1ccc(F)c(S(=O)(=O)N2CCC3(CC2)OCCO3)c1	-11%	-42%	3.5µM*	-1%
CCc1cc2c(cc3c(=O)n(CCCC(=O)NCc4cccc(Cl)c4)ncn32)s1	-14%	i	12%	x
CN(C)c1cccc(C(=O)Nc2nc3ccccc3[nH]2)c1	2%	-92%	3.5µM*	-5%
c1cncc(-c2nc(N3CCOCC3)c3c4c(sc3n2)CCC4)c1	-4%	i	110%	10%
CCN1CCN(C(c2cccnc2)c2c(NC(=O)c3ccco3)sc(C)c2C)CC1 (configuration not stated)	-11%	i	u	2%
CCOC(=O)N1CCN(C(=O)C[C@@H]2C[C@@]3(C(=O)OCC)CCCC=C3N(Cc3ccc(Cl)cc3Cl)C2=O)CC1	1%	-20%	u	0%
CC1CCN(CC(=O)Nc2ccccc2Sc2ccccc2)CC1	5%	-17%	4.5µM*	4%
CCn1cc(S(=O)(=O)NC(C)c2cc(OC)ccc2OC)cn1 (configuration not stated)	0%	i	18%	-3%
Cc1cc(C(=O)CCC(=O)NCC2COc3ccccc3O2)c(C)s1 (configuration not stated)	-5%	i	-27%	-3%
CCN(CC(=O)Nc1ccccc1OC)C(=O)c1ccc2[nH]c3c(c2c1)CC(C)CC3 (configuration not stated)	2%	-34%	u	-3%
COc1ccc(N2CCN(C(=O)c3cc(-c4ccc(F)cc4)[nH]c3C)CC2)cc1	-8%	-30%	10µM*	7%
CC(=O)c1c(C)[nH]c(C(=O)OCC(=O)c2ccc3c(c2)NC(=O)CO3)c1C	-7%	i	16%	0%
O=C(NC1CCCCC1)C(c1ccc(C(F)(F)F)cc1)n1c(=O)c(-c2cc3ccccc3[nH]2)nc2ccccc21 (configuration not stated)	i	i	2.5µM*	x
O=C(Nc1ccc(F)c(Cl)c1)Nc1csc2ccccc12	u	-23%	u	0%
CN(C)CCCNC(=S)NCCNc1nc2cc3c(cc2cc1C#N)OCO3	86%	-20%	8%	6%
COc1cccc(-n2c(=O)c3c(C)c(C)sc3n(Cc3ccccc3C#N)c2=O)c1	0%	7%	3%	x
